Experimental data as given in PubChem BioAssay (NCATS).
Inconclusive results are not listed. Activity calls are given as the source filed them. Calls come from the whole dose curve; as a rule, active = well fitted cell-killing curve with a large enough effect; inconclusive = small, poorly fitted or top-dose-only effect, or effect the other way; inactive = flat fitted curve, though single readings scatter.

What was measured:
Assay in all cases: Primary qHTS to identify gynecologic anti-cancer compounds using libraries of approved drugs and bioactive compounds (AID 1345084); note: nearly all actives have a fitted effect of over 55% in size
Conditions in all cases: Gynecologic cancer cell panel viability, ATPlite luminescence, 48 h; series mostly up to 57.5 µM
OV90 = tested on: OV90
Outline: (§1)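 Cell viability after 48 h drug treatment, ATPlite luminescence readout; five doses.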

PA-1 = tested on: PA-1
Outline: as §1

SKOV3 = tested on: SKOV3
Outline: as §1

Tov-21-G = tested on: Tov-21-G
Outline: as §1

Tov112D = tested on: Tov112D
Outline: as §1
% is set by controls: 0 for no effect and ±100 for the full control effect.

CN1C(=O)N(c2cc(Cl)cc(Cl)c2)C(=O)[C@@]1(C)Cc1ccc(Br)cc1
inactive: Potency (OV90) | Potency (PA-1) | Potency (SKOV3) | Potency (Tov-21-G) | Potency (Tov112D)

CC(=O)OC(C)(C)/C=C/C(=O)[C@](C)(O)C1[C@H](O)C[C@@]2(C)[C@@H]3CC=C4[C@@H](C[C@H](O[C@@H]5O[C@H](CO)[C@@H](O)[C@H](O)[C@H]5O)C(=O)C4(C)C)[C@]3(C)C(=O)C[C@]12C (stereo not given in full)
inactive: Potency (OV90) | Potency (PA-1) | Potency (SKOV3) | Potency (Tov-21-G) | Potency (Tov112D)

C[C@H]1CC(=O)C2=C(C1)C(O)C(O)[C@@]1(O)[C@H]2C(=O)c2cccc(O)c2[C@@H]1O (stereo not given in full)
inactive: Potency (OV90) | Potency (PA-1) | Potency (SKOV3) | Potency (Tov-21-G) | Potency (Tov112D)

COc1cc(Nc2nc3ccccc3nc2NS(=O)(=O)c2cccc(NC(=O)c3ccc(C)c(OC)c3)c2)cc(OC)c1
inactive: Potency (OV90) | Potency (PA-1) | Potency (SKOV3) | Potency (Tov-21-G) | Potency (Tov112D)

O=C(NC1Cc2ccccc2N(C[C@@H](O)CO)C1=O)c1cc2cc(Cl)sc2[nH]1 (stereo not given in full)
inactive: Potency (OV90) | Potency (PA-1) | Potency (SKOV3) | Potency (Tov-21-G) | Potency (Tov112D)

C/C=C1/[C@H](O[C@@H]2O[C@H](CO)[C@@H](O)[C@H](O)[C@H]2O)OC=C(C(=O)OC)[C@H]1CC(=O)OCCc1ccc(OC(=O)C[C@@H]2C(C(=O)OC)=CO[C@@H](O[C@@H]3O[C@H](CO)[C@@H](O)[C@H](O)[C@H]3O)/C2=C/C)cc1
inactive: activity change, negative = cytotoxicity (OV90) 7.47% [at 11.6 µM] | activity change, negative = cytotoxicity (PA-1) 1.32% [at 11.6 µM] | activity change, negative = cytotoxicity (SKOV3) 0% [at 11.6 µM] | activity change, negative = cytotoxicity (Tov-21-G) 4.28% [at 11.6 µM] | activity change, negative = cytotoxicity (Tov112D) 11.9% [at 11.6 µM]

COc1cc2c(cc1OC)N1C(=O)C[C@@]34C=CC[N@+]5([O-])CC[C@H]2[C@H](CC3)[C@@]145
inactive: Potency (OV90) | Potency (PA-1) | Potency (SKOV3) | Potency (Tov-21-G) | Potency (Tov112D)

COc1cc(/C=C/C(=O)O[C@H]2C[C@@H]3C(C(=O)O)=CO[C@@H](O[C@@H]4O[C@H](CO)[C@@H](O)[C@H](O)[C@H]4O)[C@@H]3[C@H]2C)ccc1O
inactive: Potency (OV90) | Potency (PA-1) | Potency (SKOV3) | Potency (Tov-21-G) | Potency (Tov112D)

CC1=CC(=O)C2C(C)(C)CCC[C@]2(C)[C@H]1CC[C@H](C)CC(=O)O (stereo not given in full)
inactive: Potency (OV90) | Potency (PA-1) | Potency (SKOV3) | Potency (Tov-21-G) | Potency (Tov112D)

CC1(C)CC=C(C#Cc2ccccc2)c2cc(/C=C/c3ccc(C(=O)O)cc3)ccc21
inactive: Potency (OV90) | Potency (PA-1) | Potency (SKOV3) | Potency (Tov-21-G) | Potency (Tov112D)

CC(=O)NC1CC(=O)C23C(=O)NC(Cc4c[nH]c5ccccc45)C2C(C)=C(C)C(O)C3/C=C/CC(C)/C=C(/C)C(O)C1O (stereo not given)
inactive: Potency (OV90) | Potency (PA-1) | Potency (SKOV3) | Potency (Tov-21-G) | Potency (Tov112D)

C=C(C(=O)O)C1CC(OC(=O)CC(C)CC)C2(C)CCCC(=C)C2C1 (stereo not given)
inactive: Potency (OV90) | Potency (PA-1) | Potency (SKOV3) | Potency (Tov-21-G) | Potency (Tov112D)

C=C[C@H]1[C@H](O[C@@H]2O[C@H](CO)[C@@H](O)[C@H](OC(=O)/C=C/c3ccc(O)c(OC)c3)[C@H]2O)OC=C2C(=O)OCC[C@]21O
inactive: Potency (OV90) | Potency (PA-1) | Potency (SKOV3) | Potency (Tov-21-G) | Potency (Tov112D)

C/C(=C\CCC1(C)C2CC3C(C2)C31C)C(=O)O (stereo not given)
inactive: Potency (OV90) | Potency (PA-1) | Potency (SKOV3) | Potency (Tov-21-G) | Potency (Tov112D)

Cc1cn2cc(CC(=O)N3CCC4(CC3)CN(Cc3ccc(-n5nccn5)cc3Cl)C4)nc2s1
inactive: Potency (OV90) | Potency (PA-1) | Potency (SKOV3) | Potency (Tov-21-G) | Potency (Tov112D)

COc1cccc(C)c1C(=O)O[C@@H]1C[C@H](O[C@H]2[C@H](O)C[C@H](O[C@@H]3CCC[C@H]4[C@H]3C=C[C@@H]3CCCC/C=C/[C@H]5C=C(C(=O)O)[C@@H](C)C[C@@]56OC(=O)C(=C6O)OC(=O)[C@@]34C)O[C@@H]2C)O[C@H](C)[C@H]1O
inactive: activity change, negative = cytotoxicity (OV90) 2.5% [at 11.6 µM] | activity change, negative = cytotoxicity (PA-1) 9.36% [at 11.6 µM] | activity change, negative = cytotoxicity (SKOV3) 18.8% [at 11.6 µM] | activity change, negative = cytotoxicity (Tov-21-G) 11.1% [at 11.6 µM] | activity change, negative = cytotoxicity (Tov112D) -1.83% [at 11.6 µM]

C/C=C(\C)C(=O)OC[C@H]1O[C@@H](O[C@H]2[C@@H](O[C@H]3O[C@H](COC(=O)/C(C)=C/C)[C@@H](O)[C@H](O)[C@H]3O[C@@H]3O[C@H](CO)[C@@H](O)[C@H](OC(=O)/C(C)=C/C)[C@H]3O)O[C@H](COC(=O)/C(C)=C/C)[C@@H](O)[C@@H]2O)[C@H](O)[C@@H](O)[C@@H]1O
inactive: activity change, negative = cytotoxicity (OV90) -2.51% [at 11.6 µM] | activity change, negative = cytotoxicity (PA-1) -18.4% [at 11.6 µM] | activity change, negative = cytotoxicity (SKOV3) 3.76% [at 11.6 µM] | activity change, negative = cytotoxicity (Tov-21-G) 2.42% [at 11.6 µM] | activity change, negative = cytotoxicity (Tov112D) 2.79% [at 11.6 µM]

O=C(Cc1ccc(Cl)cc1)Nc1cnccc1C(=O)O
inactive: Potency (OV90) | Potency (PA-1) | Potency (SKOV3) | Potency (Tov-21-G) | Potency (Tov112D)

C=C(C(=O)O)[C@@H]1CC[C@@]2(C)CC[C@@H](O)C(=C)C2C1 (stereo not given in full)
inactive: Potency (OV90) | Potency (PA-1) | Potency (SKOV3) | Potency (Tov-21-G) | Potency (Tov112D)

C[C@@H]1O[C@@H](O[C@H]2[C@@H]3C=CO[C@@H](O[C@@H]4O[C@H](CO)[C@@H](O)[C@H](O)[C@H]4O)[C@@H]3[C@@]3(CO)O[C@@H]23)[C@H](O)[C@H](OC(=O)/C=C/c2ccc(O)cc2)[C@H]1OC(=O)/C=C/c1ccc(O)cc1
inactive: Potency (OV90) | Potency (PA-1) | Potency (SKOV3) | Potency (Tov-21-G) | Potency (Tov112D)

N#Cc1cccc(-c2c[nH]c3ncnc(N4CCOCC4)c23)c1
inactive: Potency (OV90) | Potency (PA-1) | Potency (SKOV3) | Potency (Tov-21-G) | Potency (Tov112D)

COc1cc(O)cc(C)c1C(=O)OC1C(CO)OC(n2ccc(=O)[nH]c2=O)C1OC(C)=O (stereo not given)
inactive: Potency (OV90) | Potency (PA-1) | Potency (SKOV3) | Potency (Tov-21-G) | Potency (Tov112D)

CC(=O)OC1C(O)C(C)(O)C(/C=C/C(=O)O)C2(C)CCCC(C)(C)C12 (stereo not given)
inactive: Potency (OV90) | Potency (PA-1) | Potency (SKOV3) | Potency (Tov-21-G) | Potency (Tov112D)

O=C(Nc1ccc(N2CCC(C(=O)N3CCOCC3)CC2)cc1)c1cnc(Oc2ccccc2)nc1
inactive: Potency (OV90) | Potency (PA-1) | Potency (SKOV3) | Potency (Tov-21-G) | Potency (Tov112D)

COc1ccc(CC(NC(C)=O)C(=O)O)cc1 (stereo not given)
inactive: Potency (OV90) | Potency (PA-1) | Potency (SKOV3) | Potency (Tov-21-G) | Potency (Tov112D)

CC[C@H](C)[C@H](NC(=O)[C@H](Cc1ccc(O)cc1)NC(=O)[C@@H](N)C(C)C)C(=O)N[C@@H](Cc1cnc[nH]1)C(=O)N1CCC[C@H]1C(=O)N[C@@H](Cc1ccccc1)C(=O)O
inactive: activity change, negative = cytotoxicity (OV90) -1.9% [at 6.55 µM] | activity change, negative = cytotoxicity (PA-1) 4.28% [at 6.55 µM] | activity change, negative = cytotoxicity (SKOV3) 16.8% [at 6.55 µM] | activity change, negative = cytotoxicity (Tov-21-G) 1.06% [at 6.55 µM] | activity change, negative = cytotoxicity (Tov112D) 12.4% [at 6.55 µM]

COc1cc2c(c(OC)c1O)C(c1ccc(O)cc1)C1C(=O)OC3C(COC(=O)C1=C2)OC(CO)(OC1OC(COC(=O)/C=C/c2ccc(OC4OC(C)C(O)C(O)C4O)cc2)C(O)C(O)C1O)C3O (stereo not given)
inactive: activity change, negative = cytotoxicity (OV90) 10.3% [at 11.6 µM] | activity change, negative = cytotoxicity (PA-1) -0.775% [at 11.6 µM] | activity change, negative = cytotoxicity (SKOV3) 25.2% [at 11.6 µM] | activity change, negative = cytotoxicity (Tov-21-G) -2.98% [at 11.6 µM] | activity change, negative = cytotoxicity (Tov112D) -3.14% [at 11.6 µM]

COc1cc(C(=O)OCC2=CCC3C(C(=O)O)=COC(O[C@@H]4O[C@H](CO)[C@@H](O)[C@H](O)[C@H]4O)C23)ccc1O (stereo not given in full)
inactive: Potency (OV90) | Potency (PA-1) | Potency (SKOV3) | Potency (Tov-21-G) | Potency (Tov112D)

O=C(/C=C/c1ccc(O)cc1)OC[C@H]1O[C@@H](O/C(=C\c2ccccc2)C(=O)O)[C@H](O)[C@@H](O)[C@@H]1O
inactive: Potency (OV90) | Potency (PA-1) | Potency (SKOV3) | Potency (Tov-21-G) | Potency (Tov112D)

COC(=O)C1=COC(O[C@@H]2O[C@H](COC(=O)/C=C/c3ccc(O)cc3)[C@@H](O)[C@H](O)[C@H]2O)C2C(CO)=CCC12 (stereo not given in full)
inactive: Potency (OV90) | Potency (PA-1) | Potency (SKOV3) | Potency (Tov-21-G) | Potency (Tov112D)

NC(N)=NCCC[C@H](NC(=O)c1sccc1NS(=O)(=O)c1cccc2nsnc12)C(=O)O
inactive: Potency (OV90) | Potency (PA-1) | Potency (SKOV3) | Potency (Tov-21-G) | Potency (Tov112D)

C/C=C/C(=O)OC1/C=C/C(O)C(OC(C)=O)CCC(=O)OC1C (stereo not given)
inactive: Potency (OV90) | Potency (PA-1) | Potency (SKOV3) | Potency (Tov-21-G) | Potency (Tov112D)

COc1cc(C(CO)CO[C@@H]2O[C@H](CO)[C@@H](O)[C@H](O)[C@H]2O)ccc1O (stereo not given in full)
inactive: Potency (OV90) | Potency (PA-1) | Potency (SKOV3) | Potency (Tov-21-G) | Potency (Tov112D)

COc1cc(/C=C/C(=O)OC[C@H]2O[C@@H](OC3CC(C)=C(C(=O)O)C(C)(C)C3)[C@H](O)[C@@H](O)[C@@H]2O)cc(OC)c1O (stereo not given in full)
inactive: Potency (OV90) | Potency (PA-1) | Potency (SKOV3) | Potency (Tov-21-G) | Potency (Tov112D)

COC(=O)C1=COC(OC2OC(CO)C(O)C(O)C2O)C2C(COC(=O)/C=C/c3ccc(O)cc3)C(O)C(O)C12 (stereo not given)
inactive: Potency (OV90) | Potency (PA-1) | Potency (SKOV3) | Potency (Tov-21-G) | Potency (Tov112D)

CCCC(=O)Nc1cccc(NC(=O)c2ccccc2Br)c1
inactive: Potency (OV90) | Potency (PA-1) | Potency (SKOV3) | Potency (Tov-21-G) | Potency (Tov112D)

CC(=O)OC[C@]12[C@@H](OC(=O)c3ccoc3)C[C@@H]3[C@@H](OC(C)=O)[C@]1(OC3(C)C)[C@@](C)(O)C[C@H](OC(=O)c1ccoc1)[C@@H]2OC(=O)c1ccoc1
inactive: Potency (OV90) | Potency (PA-1) | Potency (SKOV3) | Potency (Tov-21-G) | Potency (Tov112D)
